The supplement of paper PMC12494721
Counter-ions that a name gives are not always drawn.

Test system: Klebsiella aerogenes DSM 30053
Test: fold change of Cadaverine concentration vs plate DMSO controls (fold change (ratio)); higher = more amine produced, active = hit call of the paper (significant change in both replicates, either direction)
Details: incubation time: 27 h, anaerobic, 37 °C;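 for the amine columns active = adjusted P below 0.05 in both replicates with a change the same way and a mean fold change under 0.8 or over 1.25; inactive = the rest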
Summary of the method: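 In 80 µL wells, cultures of four gut bacterial strains in mGAM started at OD 0.1 before a 1:1 dilution and grew anaerobically at 37 °C for 27 h. Compounds were added to 20 µM final, except sweeteners at 50 µM final. After extraction of whole cultures with cold acetonitrile/methanol plus 0.1% formic acid and centrifugation, amines were measured by LC–triple-quadrupole MS in dynamic MRM mode against external calibration curves, with within-batch drift correction. Values give fold change over DMSO controls on the same plate, averaged across 2 biological replicates.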

Fold change of Cadaverine concentration, inactive:
OC[C@H]1O[C@@H](O[C@H]2[C@H](O)[C@@H](O)[C@H](O)O[C@@H]2CO)[C@H](O)[C@@H](O)[C@H]1O [Lactose] (50 µM) 1.02
C[C@@]12CC[C@@H]3[C@@](CC[C@H]4[C@@]3(C)CCC[C@@]4(C)C(=O)O)(CC1=O)C2 [Iso-Steviol] (50 µM) 1.02
CCCCOc1ccc(C(=O)CCN2CCCCC2)cc1 [Dyclonine hydrochloride] (20 µM) 0.984
CN(C)c1nc(N(C)C)nc(N(C)C)n1 [Altretamine] (20 µM) 1
c1ccc(CNc2ncnc3nc[nH]c23)cc1 [Aminopurine, 6-benzyl] (20 µM) 1
OCCN1CCN(CC/C=C2/c3ccccc3Sc3ccc(C(F)(F)F)cc32)CC1 [Flupentixol dihydrochloride cis-(Z)] (20 µM) 1.02
Cc1onc(-c2ccccc2)c1C(=O)N[C@@H]1C(=O)N2[C@@H]1SC(C)(C)[C@@H]2C(=O)O [Oxacillin sodium] (20 µM) 0.984
Cc1ccc(Cl)c(Nc2ccccc2C(=O)O)c1Cl [Meclofenamic acid sodium salt monohydrate] (20 µM) 1.03
Clc1ccc(C(Cn2ccnc2)OCc2c(Cl)cccc2Cl)c(Cl)c1 (stereo unspecified) [Isoconazole] (20 µM) 1
NNc1nncc2ccccc12 [Hydralazine hydrochloride] (20 µM) 0.994
O=C(O)CCC(=O)c1ccc(-c2ccccc2)cc1 [Fenbufen] (20 µM) 0.998
